Assay outcomes (PubChem)
SKN-1 block – blocks SKN-1 activity in C. elegans; C. elegans VP596 Pgst-4::GFP/RFP ratio, acrylamide-induced, 24 h; 360,000 compounds, 0.49% hits; AID 624304; inhibition, % at 21.8 µM;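 active = interference check ratio from 0.5 to 1.5 plus GFP to RFP signal ratio inhibition reaching or exceeding a fixed threshold, cut at about 30% in these data, passing the limit was not always enough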
CendR NRP1 mod – NRP-1/CendR interaction modulation | O14786 | FAM-RPARPAR peptide binding to NRP-1, fluorescence polarization | inhibition, % at 25 µM | 360,000 compounds, 0.85% hits;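 active = inhibition or corrected inhibition above about 18%, plus a signal ratio from 0.5 to 1.5, limit read from the data, passing the limit was not always enough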
Target sequence (O14786 whole entry, looked up): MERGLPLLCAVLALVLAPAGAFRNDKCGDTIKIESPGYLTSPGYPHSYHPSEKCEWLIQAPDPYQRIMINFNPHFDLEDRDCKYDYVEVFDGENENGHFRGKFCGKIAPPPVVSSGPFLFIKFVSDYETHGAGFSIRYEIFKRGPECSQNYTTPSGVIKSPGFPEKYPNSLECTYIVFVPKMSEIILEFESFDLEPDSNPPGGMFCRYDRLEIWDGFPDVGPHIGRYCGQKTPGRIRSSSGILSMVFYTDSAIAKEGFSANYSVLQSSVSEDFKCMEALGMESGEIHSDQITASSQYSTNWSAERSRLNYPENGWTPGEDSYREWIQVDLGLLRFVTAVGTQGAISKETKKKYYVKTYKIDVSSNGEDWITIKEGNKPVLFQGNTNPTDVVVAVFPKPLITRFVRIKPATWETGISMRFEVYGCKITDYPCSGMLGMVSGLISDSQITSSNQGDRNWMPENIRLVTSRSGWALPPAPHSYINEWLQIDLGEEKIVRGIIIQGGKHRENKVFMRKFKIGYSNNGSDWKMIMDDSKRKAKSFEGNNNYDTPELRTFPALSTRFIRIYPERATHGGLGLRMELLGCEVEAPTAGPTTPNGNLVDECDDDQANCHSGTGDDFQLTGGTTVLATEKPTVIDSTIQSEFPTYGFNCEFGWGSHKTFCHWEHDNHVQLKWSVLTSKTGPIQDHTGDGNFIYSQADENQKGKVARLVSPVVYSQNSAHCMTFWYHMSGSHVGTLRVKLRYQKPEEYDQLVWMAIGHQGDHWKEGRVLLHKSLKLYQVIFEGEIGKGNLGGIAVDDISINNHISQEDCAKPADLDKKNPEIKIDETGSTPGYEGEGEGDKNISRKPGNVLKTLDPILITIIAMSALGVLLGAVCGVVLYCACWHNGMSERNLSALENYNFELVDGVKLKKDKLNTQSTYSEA
MEKK2 mut-MEK5 – signal of MEK5 binding to mutant human MEKK2 PB1 domain; AID 1530; 290,000 compounds, 0.35% hits; bead flow cytometry, Alexa488-MEK5 binding to MEKK2 mutant; percent response, % at 10 µM; in the data active = percent response above about 24%, passing the limit was not always enough
MEKK2wt PB1 HTS – raises or lowers MEK5 binding to wildtype human MEKK2 PB1 domain; binding response (% of control), % at 10 µM; bead flow cytometry, Alexa488-MEK5 binding to MEKK2 WT; actives lie on both sides; AID 1531; 290,000 compounds, 1.1% hits; in the data active = binding response below about 67% or above about 130%
MEKK3 PB1 HTS – MEKK3-MEK5 PB1 interaction, increase or decrease; bead-based flow cytometry, Alexa488-MEK5 binding to MEKK3; actives lie on both sides; 0 = blocked by unlabeled MEK5, 100 = vehicle; binding response (% of control), % at 10 µM; 290,000 compounds, 1.4% hits;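 active = binding response more than 3 SD above or below the average of its plate-row segment, actives on both sides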;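 also: Alexa488 bead fluorescence after subtracting the streptavidin-only scavenger bead signal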
* hit, by the source's call; . = no result given; ! = a repeat was not active. This is a sample that favours compounds with a hit; in the whole collection about 3.2% have one here.

SMILES	SKN-1 block	CendR NRP1 mod	MEKK2 mut-MEK5	MEKK2wt PB1 HTS	MEKK3 PB1 HTS
CCOc1ccc(-c2nnc(-c3ccccc3)o2)cc1	38*	1	3	100	79
Cc1cc(N)c(C)c([N+](=O)[O-])c1C	-1	31*	-3	98	99
N#Cc1c(-c2ccco2)nc(NCC2CCCO2)[nH]c1=O (stereo not drawn)	6	27*	3	101	100
O=[N+]([O-])/C=C/c1cn(Cc2ccc(Cl)cc2)c2ccccc12	4	-11	1	2.0*	99
OCCN(CCO)CC(O)COc1ccc(Br)cc1 (stereo not drawn)	3	-6	3	97	94
CC(C)(C)OC(=O)[C@H](Cc1ccccc1)NC(=O)c1[nH]cnc1C(=O)Nc1cccc(Cl)c1	-2	23*	-6	94	96
COc1ccc(NC(=O)Nc2cc3oc4ccccc4c3cc2OC)cc1	3	-17	.	.	.
CC(C)(C)OC(=O)C[C@H]1C/C=C\C[C@H](CC(=O)N(CCO)Cc2ccccc2)C(=O)N[C@@H](Cc2ccccc2)COC1=O	2	30*	.	.	.
Cc1nc2nc(CSc3nnc(C)s3)cc(=O)n2[nH]1	1	24*!	2	104	108
CC(=O)Nc1ccc2c(c1Br)Cc1ccccc1-2	44*	7	.	.	.
Cc1nc(-c2cccc(NC(=O)c3ccco3)c2)cs1	36*	-12	8	105	108
O=C1CN(S(=O)(=O)c2cc(Cl)ccc2Cl)c2ccccc2N1	16	22*	1	104	103
CNc1c2cccc(C)c2nc2c(C(=O)NCCN(C)C)cccc12	-8	140	.	.	.
CSc1ccccc1NC(=O)CSc1n[nH]c(C)c1[N+](=O)[O-]	5	27*	2	97	101
COc1cccc(C(=O)N2CCN(C(=O)c3ccc(-c4ccccc4)cc3)CC2)c1OC	-11	0	-2	93	94
CC1CCCCN1CCCNC(=O)C1CCN(c2nnc(-n3cccc3)s2)CC1 (stereo not drawn)	12	7	22	150*	100
COc1ccc(-c2csc(NC(C)c3nc4cc(C(F)(F)F)ccc4n3CCOCCO)n2)cc1 (stereo not drawn)	-9	-7	-2	98	93
Clc1ccc(CSc2ccc(-c3ccco3)nn2)cc1	15	4	-10	92	102
CC(=O)c1cc2c(cc1F)C(C)(C)CCC2(C)C	10	2	.	.	.
CC(=O)c1c(C)[nH]c(C(=O)COc2cc(C)cc(C)c2)c1C	12	-2	3	101	101
CN(C)CCCN(C(=O)CCS(=O)(=O)c1ccccc1)c1nc2cc3c(cc2s1)OCO3	11	4	6	116	101
O=C(C(=O)N(C1CCCCC1)C1CCCCC1)c1ccccc1	5	12	.	.	.
COc1ccc(C(=O)N2CCCc3ccccc32)cc1	-3	2	-7	84	76
Cc1ccccc1NC(=O)Cc1nc(COC(=O)c2cccc(O)c2)cs1	42*	5	.	.	.
C/C(=C\C(=O)c1ccccc1)NCc1ccc(F)cc1	33*	5	-4	95	93
SMILES	SKN-1 block	CendR NRP1 mod	MEKK2 mut-MEK5	MEKK2wt PB1 HTS	MEKK3 PB1 HTS
O=C(CSc1n[nH]c(=O)n1-c1ccccc1)N1CCOCC1	-14	6	-6	101	98
O=C(Cn1cnc2c(NC(=O)OCc3ccccc3)ncnc21)NCCN1CCOCC1	7	29*	.	.	.
CCC(=O)N1CCC1(C)C(=O)Nc1ccc(C)c(C)c1 (stereo not drawn)	-8	0	.	.	.
CN(C)C1CN(Cc2cn(Cc3cccc(C(F)(F)F)c3)nn2)S(=O)(=O)C1 (stereo not drawn)	6	-6	.	.	.
c1ccc(-c2nc(-c3ccncc3)no2)cc1	69*	-14	-1	104	102
O=C1C=C(c2cccc3c2Oc2ccccc2S3)C[C@@H](c2ccc(Cl)cc2)C1	7	29*	.	.	.
Cc1cccc(C)c1NC(=O)CN(c1c(C)cccc1C)S(C)(=O)=O	4	0	.	.	.
O=C(NCc1ccncc1)C(F)(F)C(F)(F)C(=O)NCc1ccncc1	4	-6	3	104	105
